Measurements reported in PubChem BioAssay AID743330 (NMMLSC, 2014).
Calls of active or inactive are those of the source. The rule behind the calls is not given here.

Test system: Cdc42 mutant
Experiment: GTPase panel EC50 shift with labeled GTP level, profiling panel, mechanism study, biochemical, four GTPases, bead flow cytometry (AID 743330)
Conditions: bead-based flow cytometry, fluorescent GTP binding to GTPases

**Q.** For `CC1(C)Cc2c(sc(NC(=S)NC(=O)c3ccc(F)cc3)c2C(=O)O)CO1`, which EC50 is on record?
**A.** 54 nM (active)

**Q.** Which EC50 does the source give for `CCC1(C)Cc2c(sc(NC(=S)NC(=O)c3ccccc3)c2C(=O)O)CO1` (configuration not stated) here?
**A.** 4 nM (active)
